Each structure is given as a SMILES string. Results filed as inconclusive are left out. Active and inactive are the calls of the source. The call rests on the fitted dose curve; in most records, active means well fitted inhibition curve with a large enough effect; inconclusive means small, poorly fitted or top-dose-only effect, or effect the other way; inactive means flat fitted curve, though single readings scatter.

Chain of ATP-dependent 6-phosphofructokinase (Trypanosoma brucei brucei) (O15648 whole entry, looked up): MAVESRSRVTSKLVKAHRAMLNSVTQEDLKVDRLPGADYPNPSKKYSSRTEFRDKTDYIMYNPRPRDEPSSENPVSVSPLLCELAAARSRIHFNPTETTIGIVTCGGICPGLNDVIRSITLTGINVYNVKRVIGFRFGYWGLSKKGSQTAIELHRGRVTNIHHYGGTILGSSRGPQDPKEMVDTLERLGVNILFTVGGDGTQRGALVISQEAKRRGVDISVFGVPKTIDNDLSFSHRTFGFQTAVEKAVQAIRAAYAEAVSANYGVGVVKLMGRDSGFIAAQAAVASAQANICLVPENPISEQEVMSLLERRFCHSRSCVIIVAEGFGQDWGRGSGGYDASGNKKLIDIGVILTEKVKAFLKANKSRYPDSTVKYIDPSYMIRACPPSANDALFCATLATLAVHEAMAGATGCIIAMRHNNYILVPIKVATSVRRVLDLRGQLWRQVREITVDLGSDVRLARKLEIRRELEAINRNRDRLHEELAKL

In the test the target is ATP-dependent 6-phosphofructokinase (Trypanosoma brucei brucei) (UniProt O15648). Put plainly: qHTS Assay to Find Inhibitors of T. brucei phosphofructokinase: hit validation (AID 492961).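 Further: luminescence reports ADP formed as PFK phosphorylates fructose-6-phosphate with ATP.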 As to conditions: T. brucei PFK, ADP-Glo luminescence; series mostly up to 51.4 µM. Put shortly:
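Measures ADP output of PFK (1.25 nM) at 0.1 mM ATP, 0.5 mM F6P, pH 8.0 TEA buffer with 5 mM MgCl2. No-enzyme wells define full inhibition; uninhibited enzyme wells define zero.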
Background: In qHTS, concentration-response curves come from the screen itself.
As for `COc1ccc(C(=O)NCc2ccc(OCCN(C)C)cc2)cc1OC`, the outcome was inactive.
For the molecule `CCCCCCCC(=O)OCC(O)CO` (configuration not stated), the result was inactive.
For the molecule `O=C(/C=C/c1ccccc1)OCc1ccccc1`, the molecule was classed as inactive.
Turning to `CC(CSC(=O)c1ccccc1)C(=O)N1C[C@@H](Sc2ccccc2)C[C@H]1C(=O)O` (some centres not stated), the result was inactive.
Take `C[C@@H]1CCC[C@H](C)N1`: the result was inactive.
In the case of `O=C(O)COC(=O)Cc1ccccc1Nc1c(Cl)cccc1Cl` it was “inactive”.
With `O=C(O)c1ccc[n+]([O-])c1`, the call was inactive.
In the case of `Cc1c(Cn2ccnc2)c2ccccc2n1CCC(=O)O`, the result was inactive.
In the case of `CCCCC1(COC(=O)CCC(=O)O)C(=O)N(c2ccccc2)N(c2ccccc2)C1=O` it was “inactive”; in that of `CN(C/C=C/C#CC(C)(C)C)Cc1cccc2ccccc12`, “inactive”; in that of `O=C(NCN1CCOCC1)c1cnccn1`, “inactive”.
In the case of `Nc1c2c(nc3c1CCC3)CCCC2` it was “inactive”.

The values above are taken from PubChem BioAssay (NCATS).
